Assay results from PMC5869772, “Quantitative profiling of BATF family proteins/JUNB/IRF hetero-trimers using Spec-seq”.

What was measured:
Assay in all cases: Spec-seq (EMSA and sequencing of bound and unbound bands); 100 nM BATFx-JUNB, 1 uM dsDNA library, 50 mM K acetate, 20 mM Tris-acetate, 10 mM Mg acetate, 100 ug/ml BSA, pH 7.9, 10% glycerol, 30 min on ice; native 9% PAGE at 4 C; low values mean tight binding
Settings in all cases: protein: recombinant;recombinant; tags: N-terminal mCherry-TEV, cleaved off;C-terminal 6His; copies: 1;1; dsDNA, one strand shown
BATF;JUNB = target: T1, BATF;JUNB (human;human, UniProt Q16520;P17275 1-125;148-347, |)
T1 sequence 1: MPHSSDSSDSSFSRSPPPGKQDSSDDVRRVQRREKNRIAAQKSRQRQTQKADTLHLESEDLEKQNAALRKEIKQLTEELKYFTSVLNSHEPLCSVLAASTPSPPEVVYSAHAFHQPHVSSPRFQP
T1 sequence 2: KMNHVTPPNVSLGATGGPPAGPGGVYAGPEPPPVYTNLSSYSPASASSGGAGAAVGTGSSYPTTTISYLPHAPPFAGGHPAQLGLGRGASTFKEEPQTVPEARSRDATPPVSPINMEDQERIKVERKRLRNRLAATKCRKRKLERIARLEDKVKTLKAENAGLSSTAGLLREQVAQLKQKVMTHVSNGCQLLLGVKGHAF
Summary of the method: (§1)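 The protein, at 100 nM, was incubated with 1 μM double-stranded degenerate DNA library for 30 min on ice in NEB Cutsmart buffer with 10% glycerol, then resolved by native 9% PAGE at 4 °C. Excised bound and unbound bands were PCR-barcoded and Illumina-sequenced, and each sequence's relative binding energy in kT is −ln of its bound/unbound read-count ratio.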

BATF2 (bZIP);JUNB = target: T2, BATF2 (bZIP);JUNB (human;human, UniProt Q8N1L9;P17275 1-142;148-347, |)
T2 sequence 1: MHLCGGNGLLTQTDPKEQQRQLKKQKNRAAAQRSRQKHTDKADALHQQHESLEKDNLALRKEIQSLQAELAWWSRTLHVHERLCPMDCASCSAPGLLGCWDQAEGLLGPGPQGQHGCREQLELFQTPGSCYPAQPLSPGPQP
T2 sequence 2: T1 sequence 2
Summary of the method: as §1

BATF3;JUNB = target: T3, BATF3;JUNB (human;human, UniProt Q9NR55;P17275 1-127;148-347, |)
T3 sequence 1: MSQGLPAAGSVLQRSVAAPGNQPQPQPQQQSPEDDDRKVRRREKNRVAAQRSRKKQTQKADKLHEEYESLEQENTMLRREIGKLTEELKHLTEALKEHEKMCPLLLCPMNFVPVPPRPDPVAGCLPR
T3 sequence 2: T1 sequence 2
Summary of the method: as §1

Row | Sequence | binding signal (BATF;JUNB) [kT] | binding signal (BATF2 (bZIP);JUNB) [kT] | binding signal (BATF3;JUNB) [kT]
1 | GATAGTCTCATTTTCACCCCGTGAAAATTAGTCATTGTTCCATTACAGTATCTGT | -1.07 | -0.658 | -1.24
2 | GATAGTCTCATTTTCACCCCGTGAAATGTCTCATTTGTTCCATTACAGTATCTGT | 0.287 | 0.93 | 0.725
3 | GATAGTCTCATTTTCACCCCGTGAAATGACGACATTGTTCCATTACAGTATCTGT | -0.298 | 0.288 | -0.606
4 | GATAGTCTCATTTTCACCCCGTGAAACTTAGTCATTGTTCCATTACAGTATCTGT | -0.834 | -0.172 | -0.762
5 | GATAGTCTCATTTTCACCCCGTGAAATGAGTCCCTTGTTCCATTACAGTATCTGT | 0.424 | 1.38 | 1.03
6 | GATAGTCTCATTTTCACCCCGTGAAAAGGAGTCATTGTTCCATTACAGTATCTGT | -0.134 | 0.436 | 0.185
7 | GATAGTCTCATTTTCACCCCGTGAAATGACGCAATTGTTCCATTACAGTATCTGT | -0.574 | -0.276 | -1.27
8 | GATAGTCTCATTTTCACCCCGTGAAATGAGTCGATTGTTCCATTACAGTATCTGT | -0.215 | 1.01 | 0.391
9 | GATAGTCTCATTTTCACCCCGTGAAATGACTGAATTGTTCCATTACAGTATCTGT | -0.087 | 0.382 | 0.179
10 | GATAGTCTCATTTTCACCCCGTGAAATGAGGCAGTTGTTCCATTACAGTATCTGT | 0.781 | 1.36 | 1.27
11 | GATAGTCTCATTTTCACCCCGTGAAATGACTCCGTTGTTCCATTACAGTATCTGT | 0.0406 | 0.724 | 0.582
12 | GATAGTCTCATTTTCACCCCGTGAAATGACCCAGTTGTTCCATTACAGTATCTGT | 0.583 | 1.09 | 1.02
13 | GATAGTCTCATTTTCACCCCGTGAAATGACTTATTTGTTCCATTACAGTATCTGT | -0.08 | 0.489 | 0.185
14 | GATAGTCTCATTTTCACCCCGTGAAATGCCGTCATTGTTCCATTACAGTATCTGT | -0.311 | 0.122 | -0.649
15 | GATAGTCTCATTTTCACCCCGTGAAATGACTCAATTGTTCCATTACAGTATCTGT | -0.531 | -0.145 | -0.634
16 | GATAGTCTCATTTTCACCCCGTGAAAGGAGTCATTTGTTCCATTACAGTATCTGT | -0.0687 | 0.569 | 0.243
17 | GATAGTCTCATTTTCACCCCGTGAAATAGAGTCATTGTTCCATTACAGTATCTGT | -0.357 | 0.163 | -0.29
18 | GATAGTCTCATTTTCACCCCGTGAAATGACTCTCTTGTTCCATTACAGTATCTGT | 0.11 | 0.738 | 0.694
